KinaseGlo FLuc = Counterscreen for Luciferase (Kinase-Glo TM) Inhibition | Potency, µM (top dose mostly 38.3 µM), hits mostly inhibitors | Kinase-Glo luciferase, ATP luminescence, 8 min | Luciferin 4-monooxygenase (Photuris pensylvanica), Q27757 | actives 0.28% (n = 200,000); active means well fitted inhibition curve with a large enough effect; inconclusive means small, poorly fitted or top-dose-only effect; further: nearly all actives have a fitted effect of over 60% in size
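Kinase-Glo luciferase light output from ATP and luciferin was measured with 10 uM ATP, within the enzyme's linear range. Buffer: 50 mM imidazole pH 7.2, 50 mM KCl, 7 mM MgCl2, 0.01% Tween 20, 0.05% BSA; luminescence read after 8 min at ambient temperature.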
HPGD block = qHTS Assay for Inhibitors of HPGD (15-Hydroxyprostaglandin Dehydrogenase); 15-hydroxyprostaglandin dehydrogenase [NAD(+)] (Homo sapiens), P15428; purified HPGD, NADH fluorescence kinetic, PGE2 substrate; Potency, µM, most hits filed as inhibitors; actives 4.3% (n = 150,000)
Target sequence (P15428 whole entry, looked up): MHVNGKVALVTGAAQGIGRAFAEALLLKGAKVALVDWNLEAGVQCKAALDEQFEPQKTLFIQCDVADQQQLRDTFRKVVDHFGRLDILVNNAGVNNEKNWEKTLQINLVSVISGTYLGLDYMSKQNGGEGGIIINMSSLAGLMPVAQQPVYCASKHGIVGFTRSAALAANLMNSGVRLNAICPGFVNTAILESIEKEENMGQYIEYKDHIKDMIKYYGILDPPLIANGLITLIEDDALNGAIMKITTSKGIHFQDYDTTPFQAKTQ
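NADH formation kinetics: reaction with 30 uM PGE2 and 1 mM NAD+ (final), 20 nM enzyme, Tris-HCl pH 8 with Tween 20, after 15 min compound preincubation at room temperature. Fluorescence change, last versus first of five reads.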
PNC inhibitor = High Content Assay for Compounds that inhibit the Assembly of the Perinucleolar Compartment | PC3M PTB-GFP, PNC prevalence imaging, 16 h; stronger effect = lower value | activity change (PNC), negative = inhibition, % at 10 µM | actives 3.1% (n = 140,000) | AID 2417, 2010;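 active means readout at or below -70, meaning at least 70% loss of cells showing the perinucleolar compartment, a nuclear body marking cancer cells; inconclusive means readout between -30 and a set limit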
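PC3M cells stably expressing PTB-GFP, 750–1000 cells/well, treated 16 h at 37 °C with compound (23 nl of library stock), in duplicate. After paraformaldehyde fixation and Hoechst stain, imaged at 20x; PNC prevalence scored by image analysis.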
ALDH1A1 inh = qHTS Assay for Inhibitors of Aldehyde Dehydrogenase 1 (ALDH1A1) | AID 1030, 2008 | Purified ALDH1A1, NADH fluorescence, propionaldehyde substrate | Potency, µM (highest dose often 75.3 µM), most hits filed as inhibitors | actives 7.3% (n = 220,000) | Aldehyde dehydrogenase 1A1 (Homo sapiens), P00352
LMNA splice mod = qHTS Assay for Modulators of Lamin A Splicing; HeLa LMNA splicing GFP/RFP minigene ratio, 48 h; Potency, µM (top dose mostly 46.1 µM), actives largely listed as inhibitors; actives 0.01% (n = 200,000); AID 1487, 2009; active means well fitted inhibition curve with a large enough effect in the signal ratio, with a control signal flat, not every such curve was filed as active; inconclusive means small, poorly fitted or top-dose-only effect, or effect the other way, or a change in a side signal; the % refers to the signal ratio
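Read-out is the ratio of GFP to DsRed2 object intensity, acquired by 488 nm laser-scanning cytometry on HeLa lamin A-EGFP minigene reporter cells. Compound incubation 48 hrs at 37 °C in Opti-MEM with 2% FBS; DMSO 0.5% final.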
Numbers stand for hits; i = inactive; ? = inconclusive; nt = no result given; [ ] = remark or other dose. Shown are actives, neighbours in structure and some others; about 10% of the full set was active somewhere. Unless noted, the call rests on the fitted dose curve; in most records, active means well fitted inhibition curve with a large enough effect (not every such curve was filed as active); inconclusive means small, poorly fitted or top-dose-only effect, or another doubt; inactive means no such curve, though single readings can be large or run the other way.

SMILES	KinaseGlo FLuc	HPGD block	PNC inhibitor	ALDH1A1 inh	LMNA splice mod
Cc1ccc(Cl)c(OC(=O)c2nn(C(C)C)c(=O)c3ccccc23)c1	i	i	i	i	i
O=C(COc1ccc(Cl)cc1)N1CCN(c2ncccn2)CC1	i	i	i	i	i
CCOC(=O)CCSc1nc(C)c2cc(C)ccc2n1	i	20µM	?	i	i
Cc1ccc2c(c1)cc(C(=O)NCc1ccccc1C)n2C	nt	nt	nt	nt	i
COc1cc2c(cc1NC(=O)CSc1nnc(Cc3cccs3)n1Cc1ccco1)oc1ccccc12	i	i	i	5.01µM	i
COc1cc(CNn2c(C)n[nH]c2=S)cc(Cl)c1OCc1ccccc1	i	15.8µM	i	28.2µM	?
CC(C)CC(C(=O)Nn1cnnc1)N1C(=O)c2ccccc2C1=O (centres undefined)	i	i	-100	?	i
Clc1ccc(-c2csc(Nc3ccccc3)[n+]2Cc2ccco2)c(Cl)c1	i	nt	nt	18µM	?
O=C(N[C@@H](Cc1ccccc1)C(=O)O)c1ccccc1	i	i	nt	i	nt
CN1CCN(C(=S)c2ccc(-c3cccc(Cl)c3Cl)o2)CC1	i	22µM	i	?	?
CC(C)(C)C(=O)OCc1cc(=O)n2nc(C3CCCCC3)sc2n1	nt	nt	nt	nt	i
Cc1cc(C)cc(-n2ccnc2SCC(=O)Nc2ccc(C)c(Cl)c2)c1	nt	nt	nt	nt	i
O=C(O)c1ccc(NCc2nc3ccccc3n2CCOc2ccccc2Cl)cc1	i	nt	nt	i	nt
CCCn1c(SCC(=O)c2cc(OC)ccc2OC)nnc1C(C)C	i	i	?	?	i
O=C(Nc1sc2c(c1C(=O)O)CCC2)c1cccs1	i	25.1µM	i	?	?
CCC(C(=O)Nc1cc(Cl)ccc1OC)c1ccccc1 (centres undefined)	i	i	i	22µM	?
CCOC(=O)c1c(-c2ccc(C)cc2)csc1NC(=O)CCN1CCOCC1	i	i	i	?	i
CCOC(=O)c1c(NC(=O)C(Sc2ccccc2)c2ccccc2)sc(C(=O)N(C)C)c1C (centres undefined)	i	i	?	i	?
Cc1c(C(=O)N/N=C/c2ccc(Cl)cc2)[nH]c2ccc(Cl)cc12	i	i	-112	i	?
CS(=O)(=O)N1CCC2(CCN(Cc3ccncc3)CC2)CC1	i	i	nt	i	nt
Cc1cc(SCC(=O)c2cc3ccccc3o2)nc2ccccc12	i	35.5µM	?	28.2µM	i
O=C(NC1CCCCC1)C(c1cccnc1)N(C(=O)c1ccc(Cl)nc1)C1CCCCC1 (centres undefined)	i	nt	nt	i	i
Cc1cc(C)c(NS(=O)(=O)c2ccc(NC(=O)/C=C/C(=O)O)cc2)c(C)c1	i	?	i	i	i
Oc1ccc(-c2n[nH]c(=S)n2-c2ccc3c(c2)OCCO3)cc1	i	20µM	i	25µM	i
O=C(/C=C\c1ccc(O)c(O)c1)O[C@@H](Cc1ccc(O)c(O)c1)C(=O)O	i	28µM	nt	i	nt
SMILES	KinaseGlo FLuc	HPGD block	PNC inhibitor	ALDH1A1 inh	LMNA splice mod
CN=c1scc(C)n1/N=C/c1ccc(O)cc1	i	i	i	i	?
CCCN1C(=O)/C(=C/c2nc3ccccc3c(=O)[nH]2)c2ccccc21	i	i	i	2.5µM	i
CCCN(CCC)C(=O)SCC	nt	i	nt	i	nt
CCOc1ccc(N=CC2=C(O)CC(C)(C)CC2=O)cc1	i	i	i	14.1µM	i
Cc1ccc(NC(=O)CSc2nc3nccnc3c(=O)n2CCc2c[nH]c3ccccc23)cc1C	nt	nt	nt	nt	i
CC(C)[C@H](NC(=O)c1ccco1)C(=O)OCC(=O)N1CCc2ccccc21	i	i	i	?	i
COC(=O)N1C(/C=C/c2ccc3c(c2)OCO3)=Cc2ccccc2C1CC(C)=O (centres undefined)	i[7.66 µM]	?	nt	?	?
Cc1nc2cc(NC(=O)COc3ccc(C#N)cc3)ccc2n1-c1ccccc1	i	i	i	11.2µM	?
Cc1cc(C2N=C(N)Nc3nc4ccccc4n32)c(C)n1-c1ccccc1Cl (centres undefined)	i	i	-99	1.1µM	i
COCCCNC(=O)c1ccccc1Oc1ccccc1	i	i	?	i	i
COc1cc(C(=O)N/N=C/c2cc([N+](=O)[O-])cs2)cc(OC)c1OC	i	i	-102.6	?	?
N#C/C(=C(/N)Sc1ccc(N)cc1)c1ccccc1C(F)(F)F	i	i	nt	?	nt
COc1ccccc1N/C=C1/Sc2cc(Cl)ccc2NC1=O	i	nt	nt	?	i

Source: PubChem BioAssay
